Unmarked numbers belong to inactive results. Inconclusive results are not listed. The source made the active and inactive calls.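 How the source made its calls, unless noted: active means compounds whose dose series gives a full or clear partial fitted curve of increased nuclear translocation; inconclusive means weak partial curve or effect only at the top dose; inactive means no dose-dependent translocation response.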
Assays:
[1] = biological target: Glucocorticoid receptor (Homo sapiens) (UniProt P04150); assay: GR-GFP Redistribution (AID 450)
Glucocorticoid receptor (Homo sapiens), sequence (P04150 whole entry, looked up): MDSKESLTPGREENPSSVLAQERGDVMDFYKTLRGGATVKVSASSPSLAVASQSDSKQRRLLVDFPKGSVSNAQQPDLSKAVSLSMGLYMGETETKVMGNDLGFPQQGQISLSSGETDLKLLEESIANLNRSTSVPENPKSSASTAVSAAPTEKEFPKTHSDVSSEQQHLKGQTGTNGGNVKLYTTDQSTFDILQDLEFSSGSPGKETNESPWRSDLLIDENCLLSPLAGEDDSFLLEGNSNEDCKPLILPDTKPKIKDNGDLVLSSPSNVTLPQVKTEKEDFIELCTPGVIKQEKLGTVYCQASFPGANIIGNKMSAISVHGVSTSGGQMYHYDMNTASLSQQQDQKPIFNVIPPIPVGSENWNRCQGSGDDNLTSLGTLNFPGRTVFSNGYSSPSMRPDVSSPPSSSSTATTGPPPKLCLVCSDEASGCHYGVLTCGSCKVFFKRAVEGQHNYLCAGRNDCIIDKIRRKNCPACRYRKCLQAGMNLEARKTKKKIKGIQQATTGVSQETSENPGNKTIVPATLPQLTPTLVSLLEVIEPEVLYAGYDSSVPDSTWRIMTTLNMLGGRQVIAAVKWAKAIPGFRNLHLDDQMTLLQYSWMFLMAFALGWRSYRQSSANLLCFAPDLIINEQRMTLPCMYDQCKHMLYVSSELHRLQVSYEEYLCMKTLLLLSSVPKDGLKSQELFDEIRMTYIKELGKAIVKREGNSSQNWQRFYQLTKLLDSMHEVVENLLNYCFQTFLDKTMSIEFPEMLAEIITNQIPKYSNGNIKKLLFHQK

[2] = qHTS Assay for Identification of Small Molecule Agonists for Hypoxia Response Element Signaling Pathway (AID 914; active means well fitted activation curve with a large enough effect in the signal ratio, with a control signal flat, not every such curve was filed as active; the % refers to the signal ratio); conditions: ME-180 (cervical carcinoma) HRE-bla reporter, beta-lactamase ratio, CoCl2, 17 h; activation: active compounds read high
Outline: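 qHTS titration; ME-180 HRE-bla cells; EC50 CoCl2 co-treatment, 17 h at 37 degrees Celsius; CCF4 dye, ex 405nm, em 460nm and 530nm; %Activity from ratio; AC50.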
Potency means the concentration at half of the fitted maximal effect.

`COc1cccc(C(=O)Nc2ccc(-c3nnc(-c4ccco4)o3)cc2)c1` gave a Potency [1] of over 20.6 µM.
For `CC1(C)Cc2c(C#N)c(NCc3ccco3)nc(-c3ccco3)c2CO1`, the Potency [1] was over 20.6 µM and the Potency [2] was 2 µM (active).

— PubChem BioAssay (NCATS)
